Test results taken from PubChem BioAssay (Tox21).
Inconclusive results are not listed. A call without a number means that no potency is given here. Activity calls are given as the source filed them. Calls come from the whole dose curve; as a rule, active = well fitted inhibition curve with a large enough effect in the signal ratio in the repeat runs; inconclusive = weak or mixed curves, or effect the other way; inactive = flat fitted curve, though single readings scatter; the % refers to the signal ratio.

Assay: qHTS assay for small molecule disruptors of the mitochondrial membrane potential (AID 720635)
Details: HepG2 mitochondrial membrane potential, Mito-MPS dye ratio; series mostly up to 83.2 µM
Source text: U.S. Tox21 Program National Center for Advancing Translational Sciences [NCATS] NIH Chemical Genomics Center [NCGC] U.S. Environmental Protection Agency [EPA] National Institutes of Environmental Health Sciences [NIEHS] National Toxicology Program [NTP] U.S. Food and Drug Administration [FDA] Tox21 Assay Overview: Mitochondrial membrane potential (MMP), one of the parameters for mitochondrial function, is generated by mitochondrial electron transport chain that creates an electrochemical gradient by a series of redox reactions. This gradient drives the synthesis of ATP, a crucial molecule for various cellular processes. Measuring MMP in living cells is commonly used to assess the effect of chemicals on mitochondrial function. […] The dye accumulates in the mitochondria of healthy cells as aggregates, with red fluorescence. The mitochondrial potential collapses and the dye can no longer accumulate in the mitochondria and remains in the cytoplasm in monomers, with green fluorescence.
Tox21 Assay Protocol Summary: 2,000 HepG2 cells in 5 uL/well were dispensed into black, clear-bottom 1536-well plates using a Multidrop Combi (Thermo Scientific) dispenser. The assay plates were incubated overnight at 37C to allow cells to attach to the wells, followed by the transfer of 23 nL compound or DMSO vehicle by a pin tool (Kalypsys). The plates were incubated for 1 hr at 37C and 5% CO2, followed by the addition of 5 uL of 2X Mito-MPS dye (BD Biosciences) into each well using Flying Reagent Dispenser (Aurora Discovery) and then following 30 min incubation at 37C. Fluorescence intensity (490nm excitation and 535nm emission for monomers; and 540nm excitation and 590nm emissions for aggregates) was measured using an Envision plate reader.
Potency is the fitted concentration of half-maximal effect.

Structure (SMILES) | Potency
Nc1nccs1 | inactive
N#C/C(=C1\SCC(c2ccccc2Cl)S1)n1ccnc1 (stereo not given) | inactive
CC1CC(O)CC(C)(C)C1 (stereo not given) | inactive
O=C(Nc1ccccc1)Nc1ccccc1 | 1.73 µM (active)
Cc1ccc(/C=N/n2c(-c3ccccc3)csc2=S)cc1 | 18.8 µM (active)
CC(=O)Nc1ccccc1C | inactive
CCCC1C(CC)=CC(CC)=CN1c1ccccc1 (stereo not given) | 54.5 µM (active)
CCCCCC=CCC=CCCCCCCCC(=O)OCC | inactive
NC(=O)Nc1ccc(Cl)cc1 | inactive
O=C(N/N=C/c1ccc([N+](=O)[O-])o1)c1ccc(O)cc1 | 1.27 µM (active)
CCOC(=O)C(C)Oc1ccc(Oc2nc3ccc(Cl)cc3o2)cc1 (stereo not given) | inactive
C=CC(=C)CCCC(C)(C)OC(C)=O | inactive
CCOC(=O)CC(=O)C(=O)OCC | inactive
COCCOC(=O)C1=C(C)NC(C)=C(C(=O)OC/C=C/c2ccccc2)C1c1cccc([N+](=O)[O-])c1 (stereo not given) | 10.6 µM (active)
C/C=C(\C)C(=O)OCCC(C)CCC=C(C)C (stereo not given) | inactive
CCCCCCCC/C=C\CCCCCCCC(=O)OC | inactive
CC(C)CCCC(=O)O | inactive
Cc1oc(C)c(C(=O)Nc2ccccc2)c1C | 27.3 µM (active)
CN1C(=O)CC(C)(c2ccccc2)C1=O (stereo not given) | inactive
CCCCCCOC(=O)C(C)C | inactive

Structure (SMILES) | Potency
CCCCCCOC(=O)CCCCCCCC(=O)OCCCCCC | inactive
CCCCCCCCCCCC[N+](C)(C)CCCS(=O)(=O)[O-] | inactive
Cc1c(C(=O)NN2CCCCC2)nn(-c2ccc(Cl)cc2Cl)c1-c1ccc(Cl)cc1 | 23.7 µM (active)
CC(C)C(OC(=O)c1ccccc1)C(C)(C)COC(=O)c1ccccc1 (stereo not given) | 27.3 µM (active)
Cc1ccccc1N1C(=O)c2cc(S(N)(=O)=O)c(Cl)cc2NC1C (stereo not given) | inactive
C[Si]1(C)O[Si](C)(C)O[Si](C)(C)O1 | inactive
CC(C)CCCCCOC(=O)CCCCC(=O)OCCCCCC(C)C | inactive
CCCCC(=O)O[C@]1(C(=O)CO)[C@@H](C)C[C@H]2[C@@H]3CCC4=CC(=O)C=C[C@]4(C)[C@@]3(F)[C@@H](O)C[C@@]21C | 19.3 µM (active)
CO[C@H]1O[C@H](CO)[C@@H](O)[C@H](O)[C@H]1O | inactive
CCC(=O)OC/C=C/c1ccccc1 | inactive
CC(C)=CC=O | inactive
C[Si](NC1CCCCC1)(NC1CCCCC1)NC1CCCCC1 | inactive
CC(C)(C)CC(C)(C)c1ccc(OCCO)cc1 | 60.8 µM (active)
CC(=O)OCC(=O)[C@@]12OC(C)(C)O[C@@H]1C[C@H]1[C@@H]3C[C@H](F)C4=CC(=O)C=C[C@]4(C)[C@@]3(F)[C@@H](O)C[C@@]12C | inactive
CC#N | inactive
CCc1cccc(N(C)C(N)=Nc2cccc3ccccc23)c1 | inactive
CCOC(=O)c1ccccc1OC | inactive
ON(Cc1ccccc1)Cc1ccccc1 | inactive
O=C(OCCOCCO)c1ccccc1Nc1cccc(C(F)(F)F)c1 | inactive
CC(COc1ccc(C(C)(C)C)cc1)OS(=O)OCCCl (stereo not given) | inactive
